From PubChem BioAssay (NCI)
Compounds without any hit were thinned out: in the full panel of roughly 83,000, 20% have a hit.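 Testing used 96-well plates and a 48-hour single-concentration exposure. Example: -40 means 40% of the starting cells died.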 Values without a mark were called inactive. The source made the active and inactive calls. How the source made its calls: active means growth percent below 10; inactive means the rest.

Key:
Experiment in all cases: NCI-60 one-dose screen, 48 h (100 = growth as untreated, 0 = no growth, -100 = all killed)
Details in all cases: 10 µM unless noted
[1] = test system: DU-145 prostate
[2] = test system: K-562 leukemia
[3] = test system: MALME-3M melanoma
[4] = test system: MDA-MB-231 breast
[5] = test system: RXF 393 renal
[6] = test system: SF-268 CNS
[7] = test system: SF-295 CNS
[8] = test system: SF-539 CNS
[9] = test system: UACC-257 melanoma
[10] = test system: M14 melanoma

Row | Structure (SMILES) | growth [1] | growth [2] | growth [3] | growth [4] | growth [5] | growth [6] | growth [7] | growth [8] | growth [9] | growth [10]
1 | COc1cc(-c2nc3cc(Cl)c(Cl)cc3[nH]2)ccc1OCC(=O)N=Nc1c(O)[nH]c2ccc([N+](=O)[O-])cc12 | 105% | 46.1% | 77.4% | 71.9% | 101% | 81.4% | 101% | 81.7% | 106% | 80.8%
2 | Fc1cccc(CNc2c3ccccc3nc3ccccc23)c1F | 76.7% | 43.4% | 94.1% | 58.2% | 59.5% | 83.4% | 53.7% | 55.5% | 92.9% | 70.6%
3 | CC(=O)N(N=Nc1ccccc1)c1cccc2ccccc12 | 9.87% (active) | 89.5% | 128% | 78.2% | 89.6% | 92.8% | 68.2% | 111% | 103% | 90.9%
4 | C=CCn1c(SCC(=O)Nc2ccc(C(=O)/C=C/c3ccc(Cl)cc3)cc2)nnc1-c1cc(-c2ccc(S(N)(=O)=O)cc2)nc2ccccc12 | 104% | 71.1% | 93.3% | 90% | 80.2% | 74.8% | 97.5% | 87% | 99.8% | 92.2%
5 | Cc1nc2sc(C(=O)Nc3ccccc3)c(N)c2cc1C(=O)c1ccccc1 | 56.1% | 32.4% | 68.3% | 58% | -0.48% (active) | 47.8% | -9.52% (active) | 33.4% | 49.8% | 39.8%
6 | CCCCOC(=O)OCc1cc(=O)c(O)co1 | 113% | 97.4% | 102% | 114% | 113% | 105% | 96.3% | 100% | 104% | 106%
7 | CCOC(=O)c1c(C)nc2c(c1N)CC(=O)N2Cc1cc(F)cc(Cl)c1 | 94.5% | 95.2% | 108% | 87.5% | 92.4% | 95.8% | 85.9% | 94.2% | 82% | 101%
8 | N#Cc1c(-c2ccccc2)cc(-c2ccccc2)n(CCCCCC(=O)Nc2ccccc2N)c1=O | 72.6% | 46.3% | 76.8% | 64.1% | 39% | 64.3% | 95.9% | 72.9% | 78.6% | 80.1%
9 | CC(=O)[C@@H]1CCC=C2CC[C@]3(C)[C@@H](CC[C@@H]4[C@@]5(C)CCCNC(C)(C)[C@@H]5CC[C@]43C)[C@H]21 | -36.8% (active) | -44.6% (active) | -56.1% (active) | -76.5% (active) | -91.9% (active) | 12.3% | -84.7% (active) | 9.45% (active) | -67.4% (active) | -82.1% (active)
10 | Cc1cc(=O)[nH]c2c(C#N)cnn12 | 104% | 103% | 98.9% | 104% | 110% | 99.9% | 101% | 101% | 96.7% | 105%
11 | O=C1/C(=C/c2ccc(Cl)cc2)COc2ccc(O)c(O)c21 | 21.4% | 13.1% | 7.38% (active) | -17.8% (active) | 9.7% (active) | -0.809% (active) | 77.1% | -76% (active) | 10.1% | 30.9%
12 | O=C1NC(=O)c2c1c1c3ccccc3ccc1c1[nH]c3ccc(Br)cc3c21 | 22.5% | 13.3% | -10.7% (active) | 27.5% | 11.6% | 14% | 24.3% | 23.1% | 51.9% | 15.5%
13 | COc1cc(CNC(=O)CCCC/C=C/C(C)C)ccc1OCc1nnc(Nc2ccc([N+](=O)[O-])cc2)o1 | 62% | 59.6% | 69.6% | 67.1% | 54.1% | 79.7% | 64.9% | 70.2% | 77.6% | 66.4%
14 | O=C(/C=C/c1cn(-c2ccccc2)nc1-c1ccc([N+](=O)[O-])cc1)c1ccc(Cl)cc1 | 20.4% | 12.4% | 49.7% | 14.7% | 27.3% | 34.5% | 77% | 30% | 103% | 37.8%
15 | O=C1C(Cl)=C(Nc2ccc(O)cc2)C(=O)N1Cc1ccc(Cl)cc1 | 90.2% | 11.9% | 76.2% | 74.1% | 64.3% | 57.5% | 97.4% | 65% | 70% | 24.2%
16 | Cc1nc(-c2ccccc2)cc2c(O)c(C(=O)NN)[nH]c(=O)c12 | 115% | 104% | 229% | 102% | 101% | 96.2% | 111% | 100% | 118% | 101%
17 | COc1ccc(-c2nn(-c3ccccc3)cc2/C=C2/SC(=S)N(C)C2=O)cc1 | 90.7% | 56.9% | 88.4% | 63% | 96.5% | 99.2% | 51.4% | 70.3% | 29.4% | 97.3%
18 | Oc1c(Cl)cc(Cl)c2ccc(Cn3cc(-c4cc(F)cc(F)c4)nn3)nc12 | 58.5% | 7.96% (active) | 37.2% | 97.9% | 25.6% | 97.2% | 100% | 65.8% | 60.4% | 61.5%
19 | CO[C@H]1/C=C(/C)CCC[C@H](C)[C@H](O)[C@@H](C)C(=O)C(C)(C)[C@@H](O)CC(=O)O[C@@H]1/C(C)=C/c1csc(C)n1 | -48.1% (active) | 13.9% | 45.2% | 10.3% | -23.4% (active) | 36.5% | -17.8% (active) | 1.38% (active) | 56.2% | 3.27% (active)
20 | Cc1ccc(Cl)cc1Nc1nc(C(F)(F)F)ccc1C(=O)N/N=C/c1cccnc1 | 41.5% | 7.72% (active) | 15% | 33.4% | 11.6% | 27.7% | -20.6% (active) | 27.1% | 28.2% | 47.9%
21 | Cc1cc(Cl)ccc1NC(=O)c1cc2ccccc2cc1O | 31.1% | 9.93% (active) | 7.3% (active) | 23.7% | 28% | 30.8% | 8.91% (active) | 22.6% | -5.38% (active) | 30.4%
22 | CS(=O)(=O)C1=CN(CCO)C(=O)N2CCCN=C12 | 105% | 118% | 96.2% | 98.6% | 106% | 97.2% | 105% | 102% | 105% | 98.9%
23 | C/C(=C(/c1ccc(Cl)cc1)c1ccc(OCCN2CCCC2)cc1)c1ccc(Cl)cc1 | 98.1% | 20.3% | 81.5% | 94% | 72% | 91.5% | 100% | 91.8% | 98.6% | 75.8%
24 | O=C(Nc1cccnc1Nc1ccc(F)cc1)c1cn(Cc2cccc(Oc3ccccc3)c2)nn1 | 84.5% | 18.8% | 60.9% | 61.1% | 74.2% | 54.8% | 67.7% | 63.7% | 87.4% | 37.1%
25 | O=[N+]([O-])c1ccc(N/N=C(/C(=N/Nc2ccc([N+](=O)[O-])cc2)c2ccccc2)c2ccccc2)cc1 | 9.75% (active) | 84.4% | 100% | 81.9% | 62.8% | 104% | 69.3% | 94.2% | 98.9% | 80.2%
26 | O=C(Cc1ccccc1)Nc1nc(O)c(/C=C2\C(=O)C=Cc3ccccc32)s1 | 104% | 100% | 106% | 98.1% | 111% | 99.2% | 103% | 102% | 106% | 89.7%
